Measurements reported in PubChem BioAssay (EPA / NIEHS).
Active and inactive are the calls of the source. Rule for the calls: active = hit-call score of the fitted dose curve at least 0.9, where 1 is the maximum; inactive = score below 0.9.

What was measured:
Conditions in all cases: mRNA level, 48 h; actives raise or lower the signal
CYP2C9 (gene 1559) = test: LTEA_HepaRG_CYP2C9: Life Technologies and Expression Analysis (LTEA) Assay for CYP2C9 using HepaRG (AID 2283484)
Method in brief: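 Differentiated human HepaRG cells in serum-free induction medium were exposed 48 h to chemicals in 8-point half-log series from 100 uM (0.5% DMSO), in duplicate. CYP2C9 mRNA was measured by qRT-PCR, normalized to ACTB/GAPDH/POLR2A, with bidirectional fitting versus DMSO.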

CYP2E1 (gene 1571) = test: LTEA_HepaRG_CYP2E1: Life Technologies and Expression Analysis (LTEA) Assay for CYP2E1 using HepaRG (AID 2283485)
Method in brief: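 HepaRG cells, plated 48 h, then exposed 48 h in serum-free induction medium to eight half-log concentrations from 100 uM in 0.5% DMSO, duplicate. CYP2E1 mRNA by qRT-PCR, normalized to ACTB/GAPDH/POLR2A; bidirectional fit versus DMSO.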

CYP4A11 (gene 1579) = test: LTEA_HepaRG_CYP4A11: Life Technologies and Expression Analysis (LTEA) Assay for CYP4A11 using HepaRG (AID 2283486)
Method in brief: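 Readout is CYP4A11 transcript level by qRT-PCR, normalized to three housekeeping genes and fitted bidirectionally against 0.5% DMSO. Human HepaRG cells were treated 48 h, in duplicate, with an 8-point half-log series topping at 100 uM.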

[1] = read-out: Cytochrome P450 3A4 (Homo sapiens) (UniProt P08684); test: LTEA_HepaRG_CYP3A4: Life Technologies and Expression Analysis (LTEA) Assay for CYP3A4 using HepaRG (AID 2283487)
Method in brief: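 HepaRG, 48 h exposure, 8-pt CRC from 100 uM (half-log), 0.5% DMSO, duplicates; serum-free induction medium. Readout: CYP3A4 mRNA, qRT-PCR, ACTB/GAPDH/POLR2A normalization. Bidirectional fit vs DMSO.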

[2] = read-out: DNA damage-inducible transcript 3 (DDIT3), DDIT3 (gene 1649); test: LTEA_HepaRG_DDIT3: Life Technologies and Expression Analysis (LTEA) Assay for DNA damage-inducible transcript 3 (DDIT3) using HepaRG (AID 2283488)
Method in brief: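 HepaRG cells, 48 h after plating, exposed 48 h in serum-free induction medium to 8 half-log concentrations up to 100 uM in 0.5% DMSO, in duplicate. DDIT3 mRNA measured by TaqMan qRT-PCR, normalized to ACTB, GAPDH and POLR2A. Fitted bidirectionally against DMSO.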

[3] = read-out: Pro-epidermal growth factor (Homo sapiens) (UniProt P01133); test: LTEA_HepaRG_EGF: Life Technologies and Expression Analysis (LTEA) Assay for Epidermal growth factor (EGF) using HepaRG (AID 2283489)
Method in brief: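 EGF transcript measured by Fluidigm TaqMan qRT-PCR with three housekeeping genes for normalization, 48 h after dosing HepaRG cultures in duplicate (top 100 uM, half-log steps, 0.5% DMSO vehicle). Gain or loss relative to DMSO fitted.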

[4] = read-out: Early growth response protein 1 (EGR1) transcription factor, EGR1 (gene 1958); test: LTEA_HepaRG_EGR1: Life Technologies and Expression Analysis (LTEA) Assay for Early growth response protein 1 (EGR1) transcription factor using HepaRG (AID 2283490)
Method in brief: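 Differentiated HepaRG cells in serum-free induction medium exposed 48 hours, duplicate, to 8 half-log concentrations up to 100 uM in 0.5% DMSO. EGR1 mRNA measured by TaqMan qRT-PCR, normalized to ACTB, GAPDH, POLR2A; bidirectional fit versus DMSO.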

[5] = read-out: Ezrin (EZR), EZR (gene 7430); test: LTEA_HepaRG_EZR: Life Technologies and Expression Analysis (LTEA) Assay for Ezrin (EZR) using HepaRG (AID 2283491)
Method in brief: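 Read-out is EZR transcript level by qRT-PCR, normalized to three housekeeping genes and fitted bidirectionally against the DMSO control. Human HepaRG cells received test chemicals for 48 h at eight half-log concentrations up to 100 uM in 0.5% DMSO.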

[6] = read-out: Cytochrome P450 3A7 (Homo sapiens) (UniProt P24462); test: LTEA_HepaRG_CYP3A7: Life Technologies and Expression Analysis (LTEA) Assay for CYP3A7 using HepaRG (AID 2283492)
Method in brief: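 CYP3A7 transcript measured by qRT-PCR (ACTB, GAPDH, POLR2A normalization) after 48 h chemical exposure of HepaRG cells in duplicate. Eight half-log concentrations, maximum 100 uM, 0.5% DMSO vehicle; bidirectional curve fitting against DMSO baseline.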

CYP3A5 (gene 1577) = test: LTEA_HepaRG_CYP3A5: Life Technologies and Expression Analysis (LTEA) Assay for CYP3A5 using HepaRG (AID 2283493)
Method in brief: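 HepaRG cells, plated 48 h then in serum-free induction medium, dosed in duplicate for 48 h with eight half-log concentrations up to 100 uM in 0.5% DMSO. Gene mRNA by Fluidigm TaqMan qRT-PCR, normalized to ACTB, GAPDH, POLR2A.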

[7] = read-out: Fatty Acid-Binding Protein 1 (FABP1), FABP1 (gene 2168); test: LTEA_HepaRG_FABP1: Life Technologies and Expression Analysis (LTEA) Assay for Fatty Acid-Binding Protein 1 (FABP1) using HepaRG (AID 2283494)
Method in brief: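 Differentiated human HepaRG cells exposed 48 h in serum-free induction medium to eight half-log concentrations up to 100 uM (0.5% DMSO), duplicate. FABP1 mRNA by qRT-PCR, normalised to ACTB, GAPDH, POLR2A; bidirectional fitting against DMSO.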

[8] = read-out: Cytochrome P450 4A22 (Homo sapiens) (UniProt Q5TCH4); test: LTEA_HepaRG_CYP4A22: Life Technologies and Expression Analysis (LTEA) Assay for Cytochrome P450 4A22 (CYP4A22) using HepaRG (AID 2283495)
Method in brief: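 Gene expression measured by qRT-PCR against three housekeeping genes (ACTB, GAPDH, POLR2A), with gain or loss fitted relative to 0.5% DMSO vehicle. HepaRG cultures received 48 h chemical treatment, top concentration 100 uM, half-log steps, duplicate wells.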

[9] = read-out: Cytochrome P450 7A1 (Homo sapiens) (UniProt P22680); test: LTEA_HepaRG_CYP7A1: Life Technologies and Expression Analysis (LTEA) Assay for Cytochrome P450 7A1 (CYP7A1) using HepaRG (AID 2283496)
Method in brief: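 HepaRG cells plated 48 h, then switched to serum-free induction medium and exposed in duplicate for 48 h to 8-point half-log series from 100 uM in 0.5% DMSO. CYP7A1 mRNA by qRT-PCR (TaqMan), normalized to ACTB/GAPDH/POLR2A; bidirectional fit versus DMSO.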

[10] = read-out: Glutathione S-Transferase (GSTA2), GSTA2 (gene 2939); test: LTEA_HepaRG_GSTA2: Life Technologies and Expression Analysis (LTEA) Assay for Glutathione S-Transferase (GSTA2) using HepaRG (AID 2283497)
Method in brief: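 Differentiated human HepaRG cells were exposed in duplicate for 48 h in serum-free induction medium, 8 points from 100 uM top in half-log steps, 0.5% DMSO. GSTA2 mRNA was measured by TaqMan qRT-PCR, normalized to ACTB, GAPDH and POLR2A; bidirectional fit versus DMSO.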

[11] = read-out: Glutamate-cysteine ligase catalytic (GCLC), GCLC (gene 2729); test: LTEA_HepaRG_GCLC: Life Technologies and Expression Analysis (LTEA) Assay for Glutamate-cysteine ligase catalytic (GCLC) using HepaRG (AID 2283498)
Method in brief: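 Differentiated HepaRG cells exposed 48 h in serum-free induction medium, eight-point half-log series topping at 100 uM in 0.5% DMSO, duplicates. GCLC mRNA by qRT-PCR normalized to ACTB, GAPDH and POLR2A, fitted bidirectionally versus DMSO.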

[12] = read-out: growth arrest and DNA damage 45 (GADD45G), GADD45G (gene 10912); test: LTEA_HepaRG_GADD45G: Life Technologies and Expression Analysis (LTEA) Assay for growth arrest and DNA damage 45 (GADD45G) using HepaRG (AID 2283499)
Method in brief: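 GADD45G transcript level by qRT-PCR (housekeeping-normalized: ACTB, GAPDH, POLR2A) after 48 h chemical treatment of a single HepaRG lot in serum-free induction medium; eight-point half-log series up to 100 uM in 0.5% DMSO, duplicates, up- or down-regulation scored.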

[13] = read-out: Glutamate-cysteine ligase regulatory (GCLM), GCLM (gene 2730); test: LTEA_HepaRG_GCLM: Life Technologies and Expression Analysis (LTEA) Assay for Glutamate-cysteine ligase regulatory (GCLM) using HepaRG (AID 2283500)
Method in brief: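 Differentiated HepaRG cells exposed 48 h in serum-free induction medium to eight half-log concentrations up to 100 uM (0.5% DMSO). GCLM mRNA by TaqMan qRT-PCR, normalized to ACTB, GAPDH and POLR2A; bidirectional fit versus DMSO.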

[14] = read-out: Glutathione S-transferase M3 (GSTM3), GSTM3 (gene 2947); test: LTEA_HepaRG_GSTM3: Life Technologies and Expression Analysis (LTEA) Assay for Glutathione S-transferase M3 (GSTM3) using HepaRG (AID 2283501)
Method in brief: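 GSTM3 transcript levels came from Fluidigm TaqMan qRT-PCR normalized to three housekeeping genes, fitted in both directions against DMSO. HepaRG cultures received chemicals for 48 h in serum-free induction medium (0.5% DMSO), 8 half-log concentrations up to 100 uM, duplicate.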

[15] = read-out: Heat shock 70 kDa protein 1 (HSPA1A), gene 3303; test: LTEA_HepaRG_HSPA1A: Life Technologies and Expression Analysis (LTEA) Assay for Heat shock 70 kDa protein 1 (HSPA1A) using HepaRG (AID 2283502)
Method in brief: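 Human HepaRG cells in serum-free induction medium were exposed in duplicate for 48 h to 8 half-log concentrations, highest 100 uM, in 0.5% DMSO. HSPA1A mRNA read by TaqMan qRT-PCR, normalized to ACTB, GAPDH, POLR2A, fitted bidirectionally against DMSO.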

[16] = read-out: Hypoxia-inducible factor 1-alpha (Homo sapiens) (UniProt Q16665); test: LTEA_HepaRG_HIF1A: Life Technologies and Expression Analysis (LTEA) Assay for Hypoxia-inducible factor 1 (HIF1A) Trancription factor using HepaRG (AID 2283503)
Method in brief: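 Differentiated HepaRG cells in serum-free induction medium exposed 48 h, in duplicate, to 8-point half-log series from 100 uM in 0.5% DMSO. HIF1A mRNA measured by TaqMan qRT-PCR, normalized to ACTB/GAPDH/POLR2A, fitted bidirectionally versus DMSO.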

Measured: AC50

Chain of Cytochrome P450 3A7 (Homo sapiens) (P24462 whole entry, looked up): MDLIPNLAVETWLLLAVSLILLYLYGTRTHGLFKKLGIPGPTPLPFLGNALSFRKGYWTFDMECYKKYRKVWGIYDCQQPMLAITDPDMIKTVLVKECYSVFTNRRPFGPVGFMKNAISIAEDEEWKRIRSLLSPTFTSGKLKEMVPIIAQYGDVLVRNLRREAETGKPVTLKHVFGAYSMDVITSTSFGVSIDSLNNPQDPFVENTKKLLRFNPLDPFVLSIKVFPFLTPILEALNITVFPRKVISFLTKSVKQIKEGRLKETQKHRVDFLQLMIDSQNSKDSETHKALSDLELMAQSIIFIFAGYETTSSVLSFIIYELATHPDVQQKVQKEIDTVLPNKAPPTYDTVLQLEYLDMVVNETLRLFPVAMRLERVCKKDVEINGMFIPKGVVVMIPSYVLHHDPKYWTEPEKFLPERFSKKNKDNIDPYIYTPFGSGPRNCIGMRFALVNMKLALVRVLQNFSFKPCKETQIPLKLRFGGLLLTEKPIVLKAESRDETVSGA
Chain of Cytochrome P450 3A4 (Homo sapiens) (P08684 whole entry, looked up): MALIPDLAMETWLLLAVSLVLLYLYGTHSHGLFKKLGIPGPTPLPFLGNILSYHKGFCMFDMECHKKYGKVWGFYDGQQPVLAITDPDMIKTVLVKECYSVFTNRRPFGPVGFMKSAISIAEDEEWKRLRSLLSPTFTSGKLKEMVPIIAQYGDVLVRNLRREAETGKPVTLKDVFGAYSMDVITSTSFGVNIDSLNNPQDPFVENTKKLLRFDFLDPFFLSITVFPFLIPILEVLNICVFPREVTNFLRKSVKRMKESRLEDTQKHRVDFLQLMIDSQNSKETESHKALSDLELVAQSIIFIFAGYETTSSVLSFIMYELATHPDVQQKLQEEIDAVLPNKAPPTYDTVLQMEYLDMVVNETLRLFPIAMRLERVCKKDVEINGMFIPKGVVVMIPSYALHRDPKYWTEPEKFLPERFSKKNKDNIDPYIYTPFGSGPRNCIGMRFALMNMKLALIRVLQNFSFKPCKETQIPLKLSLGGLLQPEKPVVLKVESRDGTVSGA
Chain of Hypoxia-inducible factor 1-alpha (Homo sapiens) (Q16665 whole entry, looked up): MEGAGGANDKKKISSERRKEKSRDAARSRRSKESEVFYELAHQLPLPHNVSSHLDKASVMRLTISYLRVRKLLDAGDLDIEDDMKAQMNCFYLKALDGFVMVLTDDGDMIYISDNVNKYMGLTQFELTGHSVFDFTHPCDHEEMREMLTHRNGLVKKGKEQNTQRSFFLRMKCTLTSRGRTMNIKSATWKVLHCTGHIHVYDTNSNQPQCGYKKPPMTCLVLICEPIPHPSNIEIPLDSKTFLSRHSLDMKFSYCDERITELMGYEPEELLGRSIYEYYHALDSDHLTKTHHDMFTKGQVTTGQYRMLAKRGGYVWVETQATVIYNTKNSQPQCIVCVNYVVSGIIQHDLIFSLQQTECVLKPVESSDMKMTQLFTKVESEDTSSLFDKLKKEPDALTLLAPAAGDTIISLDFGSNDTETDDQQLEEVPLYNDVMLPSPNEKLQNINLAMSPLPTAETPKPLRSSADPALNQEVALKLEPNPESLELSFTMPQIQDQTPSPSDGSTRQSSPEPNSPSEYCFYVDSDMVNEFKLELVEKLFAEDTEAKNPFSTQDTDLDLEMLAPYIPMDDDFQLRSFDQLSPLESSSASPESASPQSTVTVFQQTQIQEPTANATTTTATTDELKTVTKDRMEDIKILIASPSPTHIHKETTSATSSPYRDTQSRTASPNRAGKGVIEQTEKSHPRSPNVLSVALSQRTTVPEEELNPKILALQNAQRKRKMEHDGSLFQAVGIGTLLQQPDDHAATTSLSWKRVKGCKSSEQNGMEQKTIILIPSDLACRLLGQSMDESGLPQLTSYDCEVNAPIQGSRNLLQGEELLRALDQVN

CCCCCCCCO
inactive: all assays above

C=CCCCCCCCCC(=O)O
inactive: all assays above

CC(C)=CCCC(C)CCO (stereo not given)
inactive: all assays above

CCCCCCc1ccc(O)cc1O
inactive: all assays above

Cc1ccc(N)cc1O
active: CYP2E1 (gene 1571) 30.8 µM | [7] 23.1 µM | [9] 24.4 µM
inactive: all other assays above

Cc1ccc(S(=O)(=O)O)cc1C
inactive: all assays above
